# Reference: PubChem BioAssay AID463173 (ICCB-Longwood Screening Facility, Harvard Medical School, 2010)
# The whole screen tested about 52,000 compounds, of which about 4,300 (8.3%) were called active. No stated cut-off is given here; in the data, active means survival mostly below about 52% (no sharp cut-off); inactive means mostly above about 56%. The sample as a whole holds a higher share of actives than the screen did.
# System: DeltatarO mutant
# Assay: S. aureus survival, RN4220 and DeltatarO strains – OD600, teichoic acid synthesis inhibitors, primary screen (AID 463173)
# Conditions: S. aureus RN4220 wild type/DeltatarO growth, OD600, 18 h, active compounds read low, screened at 18.75 µg/mL (by protocol)
row,Structure (SMILES),survival
1,CCOc1ccc(NC(=O)CSc2nnc(-c3ccc(C)cc3)c(-c3ccc(C)cc3)n2)cc1,115% (inactive)
2,CCOc1ccc(C2c3c(oc4ccc(C)cc4c3=O)C(=O)N2c2nc(C)c(C)s2)cc1OC (stereo not given),170% (inactive)
3,CCC1=Nc2cc(C(=O)N3CCC(C)CC3)ccc2Sc2ccc(C)cc21,-4% (active)
4,Cc1cc(-c2ccc(S(=O)(=O)N3CCN(c4ccc(Cl)cc4)CC3)s2)on1,124% (inactive)
5,CCCOc1ccc(C(=O)N(Cc2ccc(Cl)cc2)Cc2ccco2)cc1,50% (inactive)
6,CCCCc1cc(O)c(CCCC)c(O)c1,12% (active)
7,CSc1ccc(C2c3c(-c4ccccc4O)n[nH]c3C(=O)N2Cc2ccncc2)cc1 (stereo not given),70% (inactive)
8,Cc1cc(C)c(Cn2c(C3CC(=O)N(c4ccc(F)cc4)C3)nc3ccccc32)c(C)c1 (stereo not given),91% (inactive)
9,CC(=O)c1ccc(NC(=O)Cn2c(=O)cc(C)c3c(C)nn(-c4cccc(F)c4)c32)cc1,81% (inactive)
10,COC(=O)c1cc(Nc2nc3ccccc3nc2NS(=O)(=O)c2ccc(C)cc2)ccc1Cl,29% (active)
11,Cc1ccc(NC(=O)CCS(=O)(=O)c2ccc3nc(C)sc3c2)cc1,34% (active)
12,Cc1cccc(N2CCN(C(=O)CCNS(=O)(=O)c3ccc4c(c3)CCN4C(=O)C3CC3)CC2)c1C,73% (inactive)
13,CN1C(C(=O)Nc2ccc(F)cc2F)=CC(c2cccs2)=NS1(=O)=O,99% (inactive)
14,COc1ccc(Cl)cc1NC(=O)CCS(=O)(=O)c1cccc2nonc12,146% (inactive)
15,COc1cc(NC(=O)CSc2ccc(-c3sc(-c4ccccc4)nc3C)nn2)cc(OC)c1,19% (active)
16,CCOc1ccc(NC(=O)c2nc(S(=O)(=O)Cc3ccccc3F)ncc2Cl)cc1,11% (active)
17,O=C(c1ccccc1)N1CCN(S(=O)(=O)c2ccccc2)CC1,68% (inactive)
18,Cc1cccc(N2CCN(C(=O)c3nn(C)c4c3CS(=O)(=O)c3ccccc3-4)CC2C)c1 (stereo not given),71% (inactive)
19,Fc1ccc(C(NCCc2ccccc2)c2nnc(-c3ccccc3Cl)o2)cc1 (stereo not given),104% (inactive)
20,O=C(NCc1ccccc1)c1c2c(nc3ccccc13)C(=O)N(C1CCCCC1)C2,69% (inactive)
21,CCOc1ccc2nc(NC(=O)c3nc(SC(C)C)ncc3Cl)sc2c1,41% (active)
22,CC(=O)c1cccc(S(=O)(=O)NCCc2csc3nc(-c4ccc(F)cc4)nn23)c1,88% (inactive)
23,Cc1cc(-n2c(C)nc3ccccc3c2=O)ccc1NC(=O)c1ccc(C)c([N+](=O)[O-])c1,37% (active)

row,Structure (SMILES),survival
1,CCc1ccc(NC(=O)C2CCCN(S(=O)(=O)c3c(C)noc3/C=C/N(C)C)C2)cc1 (stereo not given),42% (active)
2,CC(C)Cn1c(/C=C/c2ccc(F)cc2)nc2ccccc21,-4% (active)
3,C=C(C)Cn1c(SCC(=O)Nc2ccccc2C)nc2sc3c(c2c1=O)CCCC3,126% (inactive)
4,CC(NCc1ccc(F)cc1)C(=O)NC1CCCCC1 (stereo not given),79% (inactive)
5,CCc1ccccc1NC(=O)CN(c1cccc(C)c1C)S(C)(=O)=O,54% (active)
6,CCOC(=O)C(Cc1c[nH]c2ccccc12)NC(=O)COc1ccc(Cl)c(C)c1 (stereo not given),36% (active)
7,CCc1cc(C(=O)NCc2ccc(F)cc2)no1,53% (inactive)
8,CCOC(=O)CN1N=NC2C(=O)N(c3ccccc3)C(=O)C21 (stereo not given),92% (inactive)
9,O=C(COc1ccc2oc3c(c2c1)CCCC3)Nc1cccc(Br)c1,27% (active)
10,COc1ccc(Cl)cc1NC(=O)NCCc1c(C)nn(C)c1C,-1% (active)
11,CCOC(=O)c1cc(-c2ccccc2)n(CCC(=O)NCCc2cccc(C)c2)c1C,58% (inactive)
12,CC(C)CCn1c(/C=C/c2ccccc2)nc2ccccc21,-1% (active)
13,O=C(Cn1nc(-c2ccc(Cl)cc2)c2ccccc2c1=O)NCCN1CCOCC1,97% (inactive)
14,CCOC(=O)c1c(C)oc2ccc(N(C(=O)c3ccncc3)S(=O)(=O)c3ccc(F)cc3)cc12,28% (active)
15,Cc1cccc(OCc2ccc(-c3nc(C#N)c(N4CCC(C(N)=O)CC4)o3)o2)c1,80% (inactive)
16,O=C(Nc1nnc(S(=O)(=O)N2CCCc3ccccc32)s1)c1ccccc1,27% (active)
17,CN(C)S(=O)(=O)N(CC(=O)NCCSc1ccc(Cl)cc1)c1ccccc1,50% (inactive)
18,COc1ccc(Cl)cc1NC(=O)[C@H]1O[C@@H]2OC(C)(C)O[C@@H]2[C@H]2OC(C)(C)O[C@H]21,83% (inactive)
19,CCOc1ccc(CCNC(=O)Cn2nnc(-c3ccc(OC)c(OC)c3)n2)cc1OCC,65% (inactive)
20,Cc1ccc(S(=O)(=O)NCCc2nnc3ccc(SCC(=O)Nc4ccc(F)cc4F)nn23)cc1,88% (inactive)
21,O=C(Nc1ccc2ncccc2c1)c1ccccc1,94% (inactive)
22,COc1cccc(C(=O)NC2=NC(c3ccccc3F)CC(=O)N2)c1 (stereo not given),75% (inactive)
23,CCOc1cc(C(=O)NCc2nc(-c3cccc(C)c3)no2)cc(OCC)c1OCC,70% (inactive)

row,Structure (SMILES),survival
1,Cc1ccc[n+](Cc2cnc(C)nc2N)c1,83% (inactive)
2,COc1ccc(-c2cn3c(n2)sc2cc(C(=O)NCc4ccccc4)ccc23)cc1,63% (inactive)
3,Cc1ccc(C)c(-c2ccc(=O)n(Cc3ccc(F)cc3Cl)n2)c1,32% (active)
4,O=C(COc1ccccc1)Nc1ccccc1OCc1cc(=O)n2ccccc2n1,78% (inactive)
5,COc1ccc(-c2noc(-c3nnn(-c4cc(C)ccc4C)c3N)n2)cc1,81% (inactive)
6,Cc1ccc(NC(=O)Cn2c(=O)n(CCCCCC(=O)NCc3ccc(F)cc3)c(=O)c3sccc32)c(C)c1,66% (inactive)
7,O=C(O)CCCC(=O)N1CCc2cc(S(=O)(=O)NCc3ccccc3)ccc21,111% (inactive)
8,Cc1ccc(S(=O)(=O)CC(=O)Nc2sc3c(c2C#N)CCCCC3)cc1,72% (inactive)
9,Cc1cccc(C(=O)NCCc2nc3ccccc3n2CCC(C)C)c1,99% (inactive)
10,O=C(O)c1cccnc1SCc1cccc(Cl)c1,79% (inactive)
11,CCc1ccc(-n2c(=O)c3ccc(C(=O)NCCc4ccccc4)cc3n(CC(N)=O)c2=O)cc1,86% (inactive)
12,COc1ccc(Cl)c2sc(NC(=O)c3ccc(S(=O)(=O)N4CCOCC4)cc3)nc12,69% (inactive)
13,O=C(O)c1ccc2oc(=O)n(Cc3ccccc3)c2c1,94% (inactive)
14,CCN(C(=O)CCc1nc(-c2ccc(C)cc2)no1)c1cccc(C(F)(F)F)c1,-5% (active)
15,COC(=O)c1cc2oc3ccccc3c2n1CC(=O)Nc1ccc(OC)c(OC)c1,79% (inactive)
16,Cc1noc2ncnc(N3CCCC(C(=O)NCCC(C)C)C3)c12 (stereo not given),88% (inactive)
17,CC(=O)N1CCc2cc(CNS(=O)(=O)c3ccc(Cl)s3)ccc21,70% (inactive)
18,Cc1ccc(CCNC(=O)c2cc3c(s2)-c2ccccc2OC3)cc1,82% (inactive)
19,Cc1cccc(OC(C)C(=O)Nc2nonc2-c2ccc(Br)cc2)c1C (stereo not given),70% (inactive)
20,COc1cccc(NC(=O)CC(=O)Nc2ccc3nc4n(c(=O)c3c2)CCCCC4)c1,96% (inactive)
21,CCc1c(C)nc2cc(-c3ccccc3)[nH]n2c1=O,73% (inactive)
22,O=C(COc1ccccc1)Nc1nnc(S(=O)(=O)N2CCCCCC2)s1,79% (inactive)
23,CC(C)CN(CC(C)C)CC(O)Cn1cc(/C=C/C(=O)c2ccccc2)c2ccccc21 (stereo not given),38% (active)

row,Structure (SMILES),survival
1,CCCN(CCC)C(=O)c1nn(C)c2c1CSc1ccc(C)cc1-2,92% (inactive)
2,CC(Sc1nc(-c2ccccc2)cc(C(F)(F)F)n1)C(=O)N1CCCC1 (stereo not given),101% (inactive)
3,COc1ccc(S(=O)(=O)NCCS(=O)(=O)N2CCN(c3ccccc3)CC2)cc1C,102% (inactive)
4,CCCCN(C)C(=O)C1CCCN(c2ncnc3onc(C)c23)C1 (stereo not given),113% (inactive)
5,COc1ccc(Cc2nnc(SCC(N)=O)o2)cc1,76% (inactive)
6,Cc1cccc(OCC(=O)Nc2nc3c(s2)CC(C(C)(C)C)CC3)c1C (stereo not given),105% (inactive)
7,CCCCCNC(=O)CCCCCn1c(=O)[nH]c2ccsc2c1=O,81% (inactive)
8,COc1cccc(C2C3CN(C(C)=O)CC=C3C(C#N)=C(N)C2(C#N)C#N)c1 (stereo not given),93% (inactive)
9,COc1ccc(Cl)cc1NC(=O)c1ccc2nc(Cc3ccccc3)oc2c1,101% (inactive)
10,Cc1ncc(CO)c2c1Oc1nc(-c3ccc(F)cc3)nc(SCc3ccc(F)cc3Cl)c1C2,58% (inactive)
11,CCN(CC)S(=O)(=O)c1cccc2nsnc12,79% (inactive)
12,Cc1nc2nc(SCC(=O)NC3CCC(C)CC3)nn2c(C)c1Cc1ccccc1 (stereo not given),92% (inactive)
13,CC(C)(CC(=O)NCc1ccc(Cl)cc1Cl)CC1=NS(=O)(=O)c2ccccc2N1,75% (inactive)
14,COc1ccc(S(=O)(=O)Cc2ccc(C(=O)N3CCN(c4cc(C)ccc4C)CC3)o2)cc1,130% (inactive)
15,CCOc1ccc(C2C(C(N)=O)=C(C)Nc3nc(-c4ccc(OC)cc4)nn32)cc1 (stereo not given),87% (inactive)
16,Cc1ccc(NC(=O)Cn2nc(C(F)(F)F)c3c2CCCC3)cc1,120% (inactive)
17,COc1ccc(N2CCN(Cc3nc4c(c(=O)[nH]c(=O)n4C)n3Cc3ccc(C)cc3)CC2)cc1,113% (inactive)
18,CCOC(=O)c1noc2nc(C)n(CC(=O)Nc3cc(Cl)ccc3OC)c(=O)c12,109% (inactive)
19,COc1ccc(NC(=O)CN2C(=O)CCn3nc(-c4cccn4C)cc32)cc1,81% (inactive)
20,COc1ccc(-c2nc(C(N)=O)c3c(n2)n(-c2ccccc2OC)c(=O)n3C)c(OC)c1,82% (inactive)
21,CCOC(=O)c1ccc(N2C(=O)c3n[nH]c(-c4ccco4)c3C2c2ccc(OCC)cc2)cc1 (stereo not given),91% (inactive)
